From PubChem BioAssay (NCI) come the findings set out here.

Compounds without any hit were thinned out: in the full panel of roughly 83,000, 20% have a hit.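 Results are percent growth after 48 hours of single-concentration exposure. 100 means growth as in untreated cells, lower positive values show inhibition; negative values down to -100 show cell death.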 A number with no mark means an inactive call. Active and inactive are the calls of the source. How the source made its calls: active means growth percent below 10; inactive means the rest.

Test in all cases: NCI-60 one-dose screen, 48 h (100 = growth as untreated, 0 = no growth, -100 = all killed)
Assay [1] deals with NCI-H226 lung. Conditions: 10 µM unless noted.
Assay [2] concerns NCI-H322M lung. Conditions: 10 µM unless noted.
In assay [3] the test system is HOP-62 NSCLC. The settings on record: 10 µM unless noted.
The test system of assay [4] is NCI-H460 lung. The settings on record: 10 µM unless noted.
For assay [5], the system named is HOP-92 NSCLC. The settings on record: 10 µM unless noted.
For assay [6], the system named is A549/ATCC NSCLC. The settings on record: 10 µM unless noted.
Assay [7] concerns 786-0 renal. The settings on record: 10 µM unless noted.
Assay [8] has as its system COLO 205 colon. The settings on record: 10 µM unless noted.
Assay [9] relates to NCI-H522 lung. Conditions: 10 µM.

On to `CCOC(CNCc1cc(C)c2[nH]c3ccccc3c2c1C)OCC`, for which the growth in [1] is 70%; in [2], 83.2%; in assay [3], 98.1%; in [4], 89.1%; in assay [5], 64.1%; in [6], 81%. Moreover, the growth in [7] was 65%; in assay [8], -25.4% (active).

On to `C/C(=C\CCc1ccoc1)CC/C=C(\C)CCCNc1ccc(F)cc1`, for which the growth in assay [1] is 88.5%; in assay [2], 85.4%; in assay [3], 93.6%; in assay [4] it was 92.7%; in assay [6] it was 80.4%; in assay [7] it was 95.1%. Besides, the growth in assay [8] is 98.1%.

With `Oc1c(Cl)cc(Cl)c(Cl)c1Cc1c(O)c(Cl)cc(Cl)c1Cl`, the growth in assay [1] was 18%; in assay [3], 21.5%; in assay [4], 5.9% (active); in assay [9], -3.33% (active); in assay [7], 12.2%; in assay [8] it was 70.3%.

With `Cn1c(N2N=C(c3ccc(Cl)cc3)CC2c2ccccc2)nc(-c2ccccc2)c(C#N)c1=O` (configuration not stated), the growth is 74.5% in assay [1]; 83.5% in assay [2]; 83% in [3]; 16% in assay [5]; 64.8% in [6]; 84.4% in assay [7]. In assay [8], the growth was 99.4%.

With `Cc1nn2c(/C=C3/C(=O)Nc4cc(Cl)ccc43)c(-c3ccccc3)nc2s1`, the growth in assay [1] was 95.2%; in assay [2], 31%; in [3], 20.4%; in [4], 13.6%; in [5] it was -27.8% (active); in assay [6], -28.7% (active). The growth is -74.8% (active) in assay [7] and 21.8% in [8].

In the case of `CCCCCCCSc1ncnc2[nH]ncc12`, the growth in assay [1] was 77.4%; in [2], 93.9%; in [3], 95.7%; in assay [4], 103%; in [5], -2.1% (active); in assay [6] it was 101%. Besides, the growth was 76.3% in assay [7] and 93.9% in assay [8].

Take `COc1ccccc1NC(=O)c1sc2nc3c(cc2c1N)C(=O)CCC3`: the growth in assay [1] was 76.2%; in assay [2] it was 59.7%; in assay [3], 100%; in [4] it was 19.3%; in [5], 37.5%; in assay [6], 34.2%. The growth in [7] was 89.1%; in [8], 26.4%.

Take `COc1ccc2c(c1)[n+](=O)c(/C=C/C(=O)c1cc(OC)c(OC)c(OC)c1)c(C)n2[O-]`: the growth was 84.5% in assay [1]; 110% in assay [2]; 94.3% in assay [3]; 81.8% in [4]; -22.4% (active) in [5]; -60.1% (active) in assay [9]. Further, the growth in assay [7] is 67.2%; in [8], 32%.

Regarding `CC1C(=O)NC2=Nc3ccccc3C(=O)NN21` (configuration not stated), the growth in [1] is 92.9%; in assay [2], 97.2%; in assay [3], 87.8%; in assay [4], 104%; in assay [5], 94.9%; in assay [7], 97.9%. The growth in [8] is 104%.

On to `FC(F)(F)c1ccc(-c2cnc(-c3nn[nH]n3)nc2NC2CCCCCC2)cc1`, for which the growth in [1] is 70.9% [50 µM]; in [2] it was 51.1% [50 µM]; in [3], 63.7% [50 µM]; in [4], 34.6% [50 µM]; in assay [5], -8.27% [50 µM] (active); in assay [6] it was 81.1% [50 µM]. Also, the results for the growth in [7] and in assay [8] were 49.8% [50 µM] and 95% [50 µM], respectively.

Regarding `CCOC(=O)C(C(=O)OCC)C1CCCCC1`, the growth was 98.7% in assay [1]; 94% in [2]; 106% in [4]; 82.4% in [5]; 96.8% in assay [6]; 96.4% in assay [7]. Also, the growth in [8] is 112%.

In the case of `CCOC(=O)C1C(=O)NC(C(=O)OCC)(C(=O)OCC)C1CC` (configuration not stated), the growth in assay [1] was 97.7%; in assay [2] it was 119%; in [3] it was 109%; in assay [4], 117%; in assay [5], 98%; in [6], 97.2%. Also, the growth is 107% in assay [7] and 114% in [8].

Take `COc1ccccc1-n1c(-c2ccc(O)cc2C)cn2c3c(=O)[nH]c(=O)n(C)c3nc12`: the growth in assay [1] was 92.4%; in [2], 113%; in assay [3] it was 79.3%; in assay [4], 93.1%; in assay [5], 49.4%; in assay [6], 86.6%. The growth in [7] is 72.2%; in [8], 102%.

With `CC(=O)N1N=C(c2ccc(Cl)cc2)CC1c1c(C)nn(-c2ccccc2)c1N(C)Cc1ccccc1` (configuration not stated), the growth in [1] was 67%; in assay [2], 91.4%; in [3], 74.3%; in [4], 79%; in [5], 55.2%; in assay [6], 53.5%. In addition, the growth in assay [7] was 84.7%; in assay [8], 74.9%.

As to `COc1cc(-c2nc3sc4c(c3c(=O)[nH]2)CCCCCC4)cc(OC)c1OC`, the growth in [1] is 60.9%; in assay [2], 39%; in assay [3] it was 29.6%; in assay [4], 8.85% (active); in assay [5], 42.7%; in assay [6], 25.8%. In addition, the growth in assay [7] was 40.7%; in assay [8] it was -24.2% (active).

On to `CCOC(=O)/C(=C/CC/C(C)=C/CC/C(C)=C/CCc1ccoc1)CC(=O)N1CCCCC1`, for which the growth in assay [1] was 73%; in assay [2] it was -91.8% (active); in assay [3], 86%; in assay [4], -56.4% (active); in assay [5], -11.2% (active); in assay [6] it was 5.91% (active). The growth in assay [7] is 86.3%; in assay [8], 1.9% (active).

Regarding `[N-]=[N+]=NCc1ncc(-c2ccc(C(F)(F)F)cc2)c(NC2CCCCCC2)n1`, the growth in assay [1] is 80.9% [50 µM]; in [2], 89.5% [50 µM]; in [3], 87% [50 µM]; in assay [4], 58.4% [50 µM]; in assay [5], 64.5% [50 µM]; in assay [6], 59.4% [50 µM]. Also, the growth is 68.7% [50 µM] in assay [7] and 87.2% [50 µM] in [8].

`CSc1nc2nc3c(c(-c4ccc(C)cc4)c2c(=O)[nH]1)CN(C)C/C3=C\c1ccc(C)cc1`: the growth in assay [1] was 102%; in assay [2] it was 103%; in [3], 115%; in [4] it was 111%; in assay [5] it was 97.3%; in [9], 93.2%. Also, the growth in [7] is 111%; in assay [8], 121%.

For `OCCN1CCN(CCCN2c3ccccc3Sc3ccc(C(F)(F)F)cc32)CC1`, the growth in assay [1] was 82.7%; in assay [3] it was 45.9%; in [4], 6.79% (active); in assay [5], 6.66% (active); in assay [7], 38.7%; in assay [8] it was -81.9% (active).

`Cc1ccc(-c2c3c(N)nc(-c4ccncc4)nc3nc3c2c(C)nn3-c2ccccc2)cc1`: the growth in [1] was 44.9%; in [2], 70.3%; in assay [3], 15.5%; in assay [4] it was 28.5%; in assay [5] it was -7.02% (active); in assay [6] it was 17.8%. Also, the growth is 80.8% in [7] and 18.1% in assay [8].
